# PubChem BioAssay (NCATS)
# Results filed as inconclusive are left out. Where a call stands in place of a potency, no number is given. A number with no mark means an inactive call. The source made the active and inactive calls. Calls come from the whole dose curve; as a rule, active = well fitted inhibition curve with a large enough effect; inconclusive = small, poorly fitted or top-dose-only effect; inactive = flat fitted curve, though single readings scatter.
# Legend:
# [1] = biological target: Calcium and integrin-binding protein 1 (Homo sapiens) (UniProt Q99828); assay: Primary qHTS for Identification of Calcium Integrin Binding Protein 1 (CIB1) Competitor (AID 1508620);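 note: GST tagged CIB1 binding a fluorescein labelled alphaIIb integrin peptide tracer; top concentration of the series differs between compounds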
# In short: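 Fluorescence polarization competition: GST-tagged CIB1 (1 uM final) preincubated with compound 15 min at room temperature, then FITC-labelled alphaIIb peptide (100 nM final) added. After 15 min at room temperature, polarization read at Ex 480/Em 540.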
# [2] = Primary qHTS for inhibitors of nuclear receptor binding SET domain protein 2 (NSD2) in an isogenic RCH-ACV NSD2 p.E1099K mutant (9B) (AID 1645876); note: nearly all actives have a fitted effect of over 70% in size; note: potency is the fitted concentration of half-maximal effect
# Chain of Calcium and integrin-binding protein 1 (Homo sapiens) (Q99828 whole entry, looked up): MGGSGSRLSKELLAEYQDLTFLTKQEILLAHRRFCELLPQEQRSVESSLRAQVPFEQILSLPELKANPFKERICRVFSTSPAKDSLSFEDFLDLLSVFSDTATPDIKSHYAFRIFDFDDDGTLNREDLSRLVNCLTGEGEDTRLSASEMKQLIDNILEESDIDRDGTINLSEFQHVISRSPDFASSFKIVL
compound,measurement,setting,value
CC(C)c1nnc(-c2ccc(-c3ccccc3)nc2)n1-c1cccc2nonc12,Potency,[1],inactive
same,Potency,[2],inactive
C=C1C[C@]23C[C@H]1CC[C@H]2[C@@]1(C)CCC[C@@]2(C)C(=O)O[C@@H]([C@@H]3O)[C@@H]12,Potency,[1],inactive
same,Potency,[2],inactive
CC1(C)CCC[C@]2(C)[C@H]3CC(=O)O[C@]3(C)CC[C@@H]12,Potency,[1],inactive
same,Potency,[2],inactive
C[C@H](O)[C@H](O)/C=C/c1cccc(O)c1CO,Potency,[1],inactive
same,Potency,[2],inactive
NC(=O)[C@H](O[C@@H]1O[C@H](CO)[C@@H](O)[C@H](O)[C@H]1O)c1ccccc1,Potency,[1],inactive
same,Potency,[2],inactive
C=C1CCC2C(C)(C(=O)O)CCCC2(C)C1CC/C(=C\CO)CO (stereo unspecified),Potency,[1],inactive
same,Potency,[2],inactive
C/C=C/c1ccc(O[C@@H]2O[C@H](CO)[C@@H](O)[C@H](O)[C@H]2O)c(OC)c1,Potency,[1],inactive
same,Potency,[2],inactive
COC1CC(O[C@H]2CC[C@@]3(C)C(CCC4C3[C@H](OC(C)=O)[C@@H](OC(=O)/C=C/c3ccccc3)[C@]3(C)C(C(C)=O)CC[C@]43O)C2)OC(C)C1OC1CC(OC)C(OC2CC(OC)C(OC3OC(C)C(OC4OC(CO)C(O)C(O)C4O)C(OC)C3O)C(C)O2)C(C)O1 (stereo partly specified),"activity change, negative = inhibition",[1],3.75% [at 12.4 µM]
same,"activity change, negative = viability loss",[2],-23.3% [at 9.23 µM]
OC[C@H]1O[C@@H](OC(CCCCc2ccc(O)cc2)CCc2ccc(O)cc2)[C@H](O)[C@@H](O)[C@@H]1O (stereo partly specified),Potency,[1],inactive
same,Potency,[2],inactive
CC(C)C(NC(=O)c1ccc2ccccc2n1)C(=O)NC(CC(=O)O)C(=O)COc1c(F)cccc1F (stereo unspecified),Potency,[1],inactive
same,Potency,[2],inactive
C=C(C(=O)O)C1CCC2(C)CCC(O)C(C)(O)C2C1 (stereo unspecified),Potency,[1],inactive
same,Potency,[2],inactive
OCC(CO[C@@H]1O[C@H](CO)[C@@H](O)[C@H](O)[C@H]1O)c1ccc2c(c1)OCO2 (stereo partly specified),Potency,[1],inactive
same,Potency,[2],inactive
C=C1[C@@H]2CC[C@@H]3[C@@](CCC4C(C(=O)O)(C(=O)O)C[C@@H](O[C@@H]5O[C@H](CO)[C@@H](O)[C@H](O)[C@H]5OC(=O)CC(C)C)C[C@]43C)(C2)[C@H]1O (stereo partly specified),Potency,[1],inactive
same,Potency,[2],inactive
CC1=C2C(O)C(=O)OC(c3ccoc3)C2(C)CCC1O (stereo unspecified),Potency,[1],inactive
same,Potency,[2],inactive
COC(=O)C[C@H]1[C@]2(C)C3=C(C)[C@H](c4ccoc4)C[C@H]3O[C@@H]2[C@H](OC(C)=O)C2[C@](C)(C(=O)OC)C=CC(=O)[C@@]21C (stereo partly specified),Potency,[1],inactive
same,Potency,[2],inactive
CCOC(=O)C(CCc1ccccc1)NC(C)C(=O)N1C(=O)N(C)CC1C(=O)O (stereo unspecified),Potency,[1],inactive
same,Potency,[2],inactive
C[C@@H]1O[C@@H](O[C@H]2[C@@H]3C=CO[C@@H](O[C@@H]4O[C@H](CO)[C@@H](O)[C@H](O)[C@H]4O)[C@@H]3[C@@]3(CO)O[C@@H]23)[C@H](OC(=O)/C=C/c2ccc(O)c(O)c2)[C@H](O)[C@H]1O,Potency,[1],inactive
same,Potency,[2],inactive
C=CC(C)(CC/C=C(\C)C(=O)OC)OC1OC(COC(=O)CC(C)(O)CC(=O)O)C(OC2OC(CO)C(O)C(O)C2O)C(O)C1O (stereo unspecified),Potency,[1],inactive
same,Potency,[2],inactive
OC/C=C/C=C/[C@H]1Cc2cc(O)cc(O)c2O1,Potency,[1],inactive
same,Potency,[2],inactive
CC1CC[C@]2(C(=O)O)CC[C@]3(C(=O)O)C(=CCC4[C@@]5(C)CC[C@H](OC6OC(C)C(O)C(OC7OC(CO)C(O)C(O)C7O)C6O)C(C)(C)C5CC[C@]43C)C2C1C (stereo partly specified),Potency,[1],inactive
same,Potency,[2],inactive
CC12CCC3c4ccc(O)cc4CCC3C1CC(OC1OC(C(=O)O)C(O)C(O)C1O)C2O (stereo unspecified),Potency,[1],inactive
same,Potency,[2],inactive
C[C@@H]1O[C@@H](OC[C@H]2O[C@@H](Oc3cc(O)cc4c3C(=O)C(O)(Cc3ccc(O)cc3)O4)[C@H](O)[C@@H](O)[C@@H]2O)[C@H](O)[C@H](O)[C@H]1O (stereo partly specified),Potency,[1],inactive
same,Potency,[2],inactive
CC(=O)C1=C(C)N(c2cccc(C(F)(F)F)c2)C(=O)N[C@H]1c1ccc(C#N)nc1,Potency,[1],inactive
same,"activity change, negative = viability loss",[2],-10.2% [at 9.23 µM]
CCOC(=O)CCN(C(=O)c1ccc2c(c1)nc(CNc1ccc(C(=N)N)cc1)n2C)c1ccccn1,Potency,[1],inactive
same,Potency,[2],inactive
C=C(C)C1CCC2(C(=O)O)CCC3(C(=O)O)C(CCC4C5(C)CCC(O)C(C)(C(=O)O)C5CCC43C)C12 (stereo unspecified),Potency,[1],inactive
same,Potency,[2],inactive
C[C@H](CCC(=O)O)[C@H]1CC[C@H]2[C@@H]3C[C@H](O)[C@@H]4C[C@H](O)CC[C@]4(C)[C@H]3CC[C@]12C,Potency,[1],inactive
same,Potency,[2],inactive
CC1(C)CC2C(O)c3cocc3CC(C)(O)C2C1 (stereo unspecified),Potency,[1],inactive
same,Potency,[2],inactive
CCC(=O)O[C@H]1C(C)(C)[C@H]([C@@H](O)C(=O)OC)[C@]2(C)C(=O)[C@@]1(O)[C@H]1O[C@]13C1CC(=O)O[C@@H](c4ccoc4)[C@]1(C)CCC32 (stereo partly specified),Potency,[1],inactive
same,Potency,[2],inactive
COc1cc(/C=C/CO)cc(OC)c1O[C@@H]1O[C@H](CO[C@@H]2O[C@H](CO)[C@@H](O)[C@H](O)[C@H]2O)[C@@H](O)[C@H](O)[C@H]1O,Potency,[1],inactive
same,Potency,[2],inactive
C=C[C@H]1[C@H](O[C@@H]2O[C@H](CO)[C@@H](O)[C@H](O)[C@H]2O)OC=C(C(=O)OC)[C@H]1C[C@@H]1c2cc(O)c(O)cc2CCN1C(C)=O,Potency,[1],inactive
same,Potency,[2],inactive
N=c1nc2n(cc1F)C1OC(CO)C(O)C1O2 (stereo unspecified),Potency,[1],inactive
same,Potency,[2],57.8 nM (active)
C=C1C(O)C[C@@H]2C(C(=O)O)=CO[C@@H](O[C@@H]3O[C@H](CO)[C@@H](O)[C@H](O)[C@H]3OC(=O)c3ccc(O)cc3)[C@H]12 (stereo partly specified),Potency,[1],inactive
same,Potency,[2],inactive
CC1OC(OC2C(OC3C(O[C@H]4CC[C@@]5(C)C(CC[C@]6(C)C5C(=O)C=C5C7CC(C)(C)CC(O)[C@]7(C)CC[C@]56C)C4(C)C)OC(C(=O)O)C(O)C3O)OCC(O)C2O)C(O)C(O)C1O (stereo partly specified),Potency,[1],inactive
same,"activity change, negative = viability loss",[2],-6.05% [at 9.23 µM]
COC(=O)N1CCC(n2ncc3c(N4CCOCC4)nc(-c4ccc(NC(=O)Nc5ccc(CO)cc5)cc4)nc32)CC1,Potency,[1],inactive
same,Potency,[2],16.3 nM (active)
CCC1=CC2CN(C1)Cc1c([nH]c3ccccc13)[C@@](C(=O)OC)(c1cc3c(cc1OC)N(C)[C@H]1[C@@](O)(C(=O)OC)[C@H](OC(C)=O)[C@]4(CC)C=CCN5CC[C@]31[C@@H]54)C2 (stereo partly specified),Potency,[1],inactive
same,Potency,[2],79.6 nM (active)
CCC(C)/C=C(C)/C=C/c1cc2c(cn1)C(=O)C(C)(OC(C)=O)C(O)=C2Cl (stereo unspecified),Potency,[1],inactive
same,Potency,[2],inactive
O=C(CO)[C@@H](O)[C@H](O[C@@H]1O[C@H](CO)[C@H](O)[C@H](O)[C@H]1O)[C@H](O)CO,Potency,[1],inactive
same,Potency,[2],inactive
COc1cc(/C=C/C(=O)OC[C@H]2O[C@@](CO)(O[C@H]3O[C@H](CO)[C@@H](O)[C@H](O)[C@H]3O)[C@@H](OC(=O)/C=C/c3ccc(O)c(OC)c3)[C@@H]2O)ccc1O,Potency,[1],inactive
same,Potency,[2],inactive
C[C@@H]1C(=O)O[C@H]2[C@H](O)C34[C@H]5C[C@@H](C(C)(C)C)C36[C@@H](OC(=O)[C@@H]6O)O[C@@]4(C(=O)O5)[C@@]12O (stereo partly specified),Potency,[1],inactive
same,Potency,[2],inactive
CCCOc1ccc(-c2nc(OC)c3ccccc3n2)cc1,Potency,[1],inactive
same,Potency,[2],inactive
C[C@@]12CC[C@@H]3[C@@](CC[C@H]4[C@@]3(C)CCC[C@@]4(C)C(=O)O)(CC1=O)C2,Potency,[1],inactive
same,Potency,[2],inactive
Cc1nc([C@](C)(O)CO)sc1-c1cnc(N)c(O[C@H](C)c2cc(F)ccc2-n2nccn2)c1,Potency,[1],inactive
same,Potency,[2],8330 nM (active)
CC1(C)CC[C@]23CO[C@@]4(CCC5[C@@]6(C)CC[C@H](O[C@@H]7OC[C@H](O[C@@H]8O[C@H](CO)[C@@H](O)[C@H](O)[C@H]8O)[C@H](O)[C@H]7O[C@@H]7O[C@H](CO)[C@@H](O[C@@H]8O[C@H](CO)[C@@H](O)[C@H](O)[C@H]8O)[C@H](O)[C@H]7O)[C@@](C)(CO)C6CC[C@@]5(C)[C@]4(C)C[C@H]2OC2OCC(O)C(O)C2O)C3C1 (stereo partly specified),"activity change, negative = inhibition",[1],-6.44% [at 12.4 µM]
same,Potency,[2],688 nM (active)
C[C@@]1(O)[C@H](O)[C@@H](CO)O[C@H]1n1ccc(N)nc1=O,Potency,[1],inactive
same,Potency,[2],20500 nM (active)
CC(=O)O[C@@H]1[C@@H](CO)O[C@@](CO)(O[C@H]2O[C@H](COC(=O)/C=C/c3ccccc3)[C@@H](O)[C@H](O)[C@H]2O)[C@H]1O,Potency,[1],inactive
same,Potency,[2],inactive
C=C(C(=O)O)C1CCC2(C)CCC(O)C(=C)C2C1 (stereo unspecified),Potency,[1],inactive
same,Potency,[2],inactive
CC1(C)CC[C@]2(C(=O)O[C@@H]3O[C@H](CO)[C@@H](O)[C@H](O)[C@H]3O)CC[C@]3(C)C(=CCC4[C@@]5(C)C[C@@H](O)[C@H](O)[C@](C)(C=O)C5CC[C@]43C)[C@@H]2[C@@H]1O (stereo partly specified),Potency,[1],inactive
same,Potency,[2],inactive
COC(=O)C(C)C1CCC2(C)C(=O)C=CC(C)(O)C2C1O (stereo unspecified),Potency,[1],inactive
same,Potency,[2],inactive
CC(=O)N[C@@H](CCCCN)C(=O)N(C)[C@@H](CC(C)C)C(=O)N[C@H](C(=O)N(C)[C@@H](Cc1ccccc1)C(=O)N[C@H](Cc1ccccc1)C(N)=O)C(C)C,"activity change, negative = inhibition",[1],1.59% [at 12.4 µM]
same,outcome,[2],inactive [at 4.96 µM]
CC[C@H](NC(=O)[C@H](CS(=O)(=O)CC1CC1)N[C@@H](c1ccc(F)cc1)C(F)(F)F)C(=O)C(=O)NC1CC1,Potency,[1],inactive
same,Potency,[2],inactive
C[C@@H]1CC[C@]2(C(=O)O)CC[C@]3(C)C(=CCC4[C@@]5(C)C[C@@H](O)[C@H](O)[C@@](C)(CO)C5CC[C@]43C)C2[C@]1(C)O (stereo partly specified),Potency,[1],inactive
same,Potency,[2],inactive
C=C(C)C(=O)O[C@H]1CC2=CC(C/C(C)=C\[C@H]3OC(=O)C(=C)[C@H]13)OC2=O (stereo partly specified),Potency,[1],inactive
same,Potency,[2],5050 nM (active)
CC1(C)CC[C@]2(C(=O)OC3OC(CO)C(O)C(O)C3O)CC[C@]3(C)C(=CCC4[C@@]5(C)CC[C@H](OC6OC(C(=O)O)C(O)C(OC7OC(CO)C(O)C(O)C7O)C6O)C(C)(C)C5CC[C@]43C)C2C1 (stereo partly specified),Potency,[1],inactive
same,"activity change, negative = viability loss",[2],-3.97% [at 9.23 µM]
